# HCMV inh – human cytomegalovirus inhibition; HFF cells, HCMV-luciferase reporter, 72 h; hits give low values; activity change, negative = inhibition, % at 57.5 µM; 410,000 compounds, 4.5% hits; in the data active = activity change below about -60%; inconclusive = no clear call, values can overlap the other calls; inactive = above about -39%
#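 Inhibition of viral replication was scored as loss of reporter luminescence in HFFs infected with HCMV-luciferase (MOI 1 PFU/cell) for 72 h; compounds tested at 2 doses, normalized to buffer and Salinomycin controls.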
# Marburg entry inh – Marburg virus entry inhibition; 300,000 compounds, 1.8% hits; Potency, µM (series often up to 37.8 µM), inactives show at the highest dose activity change, negative = inhibition, most hits filed as inhibitors; Marburg virus pseudotyped entry inhibition, cell reporter; AID 540276; calls by dose curve; tested in HEK293 cells; also: potency is read from the fitted curve at half-maximal effect
# FMDV antiviral – antivirals against foot and mouth disease virus. 410,000 compounds, 1.2% hits. FMDV antiviral cell-based qHTS. Potency, µM (top dose mostly 57.9 µM), without a hit: at the top dose activity change, negative = inhibition, actives largely listed as inhibitors; calls by dose curve; tested in HEK293T cells; also: read-out not given here; potency is read from the fitted curve at half-maximal effect; nearly all actives have a fitted effect of over 45% in size
# HCV inhibitor – HCV inhibition. Huh7.5.1 HCVcc-Cre infection, luciferase reporter, 44 h. Potency, µM (doses to about 41.8 µM), without a hit: at the top dose activity change, negative = inhibition, usual class: inhibitors. 340,000 compounds, 3.4% hits; active = well fitted inhibition curve with a large enough effect; inconclusive = small, poorly fitted or top-dose-only effect, or another doubt; inactive = no such curve, though single readings can be large or run the other way; also: potency is read from the fitted curve at half-maximal effect
#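 Luciferase read-out (15 sec integration) after a 15 min room-temperature substrate step quantifies HCVcc-Cre infection. Cells, 1,000 per well, had compound added 4 h post-plating, then virus at ~0.5 moi, and were cultured 44 h.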
# Lassa entry inh – Lassa virus entry inhibition | AID 540256 | 300,000 compounds, 1.2% hits | Potency, µM (top dose mostly 37.9 µM), without a hit: at the highest dose activity change, negative = inhibition, hits mostly inhibitors | Lassa virus pseudotype entry inhibition, cell reporter; calls by dose curve; tested in HEK293 cells; also: potency is read from the fitted curve at half-maximal effect; nearly all actives have a fitted effect of over 50% in size
# Active calls of the source: *; ? = inconclusive; / = no result shown; [ ] = another dose, or the depositor's remark. Compounds with a hit are over-represented: about 7.9% of the library has one in this group of screens. % is scaled to controls: 0 for no effect and ±100 for the full control effect.
SMILES,HCMV inh,Marburg entry inh,FMDV antiviral,HCV inhibitor,Lassa entry inh
COc1ccc(CNC(=O)CS(=O)(=O)c2cccc3nsnc23)cc1,-7.0,/,-2.7%,/,4.5%[46.1 µM]
CCOc1ccc(-c2nn(CC(=O)NC3CCCC3)c3c2cnc2ccc(C)cc23)cc1,14.8,/,12.2%,/,0.1%[46.1 µM]
COc1ccc2cc(C(=O)C3CCCN(C4CCOCC4)C3)ccc2c1 (stereo not drawn),8.2,7.94µM*,1.7%,-18.7%,1.7%[46.1 µM]
Cn1cnc(S(=O)(=O)N2CCCC(C(=O)NCc3ccccc3)C2)c1 (stereo not drawn),17.9,/,10.8%,/,2.0%[46.1 µM]
Cc1nc2c(c(C)c1CCC(=O)NCc1ccc(Cl)cc1)c(=O)n(C)c(=O)n2C,7.9,9.0%[46.1 µM],-7.7%,/,?
CC(=O)Nc1nonc1-c1nnc(SCC(=O)Nc2ccc(F)cc2F)n1-c1ccccc1,-6.3,5.9%[46.1 µM],-14.0%,/,-6.1%[46.1 µM]
COc1ccc([N+](=O)[O-])cc1NCc1cccc([N+](=O)[O-])c1,-3.3,0.8%[46.1 µM],-10.9%,3.98µM*,?
C[N+]1(C)CCC(OC(=O)C(O)(c2ccccc2)C2CCCC2)C1 (stereo not drawn),-89.5*,/,-4.2%,-4.4%,/
c1ccc2c[n+](CCCCCCCCCC[n+]3ccc4ccccc4c3)ccc2c1,-80.6*,/,/,/,/
COc1cccc(Nc2nc(C)nc3c2oc2ccccc23)c1,32.3,?,-24.8%,11.2µM*,25.5%[46.1 µM]
Nc1cc(=O)nc(SCC(=O)Nc2ccc(F)cc2)n1-c1ccc(Cl)cc1,-5.3,6.1%[46.1 µM],-17.7%,/,3.6%[46.1 µM]
O=C(Nc1cc(C(=O)Nc2ccc(S(=O)(=O)O)cc2S(=O)(=O)O)cc(C(=O)Nc2ccc(S(=O)(=O)O)cc2S(=O)(=O)O)c1)Nc1cc(C(=O)Nc2ccc(S(=O)(=O)O)cc2S(=O)(=O)O)cc(C(=O)Nc2ccc(S(=O)(=O)O)cc2S(=O)(=O)O)c1,/,12.6µM*,-4.0%,/,/
O=C(CC1c2ccccc2C=C(c2ccsc2)N1c1ccc(-c2cccnc2)cc1)C1CC1 (stereo not drawn),-78.9*,/,0.0%,/,/
CC(=O)NCCOC(=O)Nc1sc(=S)n(C)c1C,50.1,3.5%,13.1%,24.1%,16.8%
COCCNC(=S)NCc1ccc2[nH]c3c(c2c1)CCCC3,-72.6*,/,10.7%,-26.0%,/
CCOc1cc(-c2nnc(SCC(=O)Nc3ccc(F)c(F)c3)nc2-c2ccc(OC)c(OCC)c2)ccc1OC,7.8,/,-28.7%,/,8.2%[46.1 µM]
Cc1nc(Nc2cccc(Cl)c2)c2oc3ccccc3c2n1,-2.8,?,-24.8%,-26.7%,?
CCCNC(=S)N1CCN(c2nc(-c3ccc(C)cc3)cs2)CC1,?,?,?,12.6µM*,-10.6%
CC(Oc1ccccc1)C(=O)NNC(=O)c1ccccn1 (stereo not drawn),?,?,-10.4%,?,?
C/C(CCC12CC3CC(CC(C3)C1)C2)=N\NC(N)=S,-36.9,-25.4%,0.0%,11.2µM*,?
O=C1CN(C(=O)C2CCCCC2)C(c2ccccc2)c2cc(F)ccc2N1 (stereo not drawn),16.4,20.6%[46.1 µM],-15.4%,/,-3.7%[46.1 µM]
Cc1cc2sc3ccc(C#CC4(O)CCCCC4)cc3c(=O)c2cc1C,-95.5*,/,0.0891µM*,-0.9%,/
Cc1ccc(-c2cc(C(=O)Nc3nccs3)c3ccccc3n2)c(C)c1,-87.1*,?,?,10µM*,?
COc1ccc(-c2csc(NC(=O)CSc3nnc(Nc4ccccc4C)s3)n2)cc1,-70.2*,?,17.3%,-24.2%,?
CCn1cc2nc(SCC(=O)Nc3ccc(C)cc3C)n(Cc3ccc(C)cc3)c(=O)c2n1,?,/,-10.2%,/,?
SMILES,HCMV inh,Marburg entry inh,FMDV antiviral,HCV inhibitor,Lassa entry inh
O=C(c1ccco1)N1N=C(c2cccs2)CC1c1ccccc1O (stereo not drawn),-68.3*,-26.5%,?,-1.2%,-3.6%
Cc1ccc(-c2nc(CN(C)Cc3cccc4cnccc34)c(C)o2)s1,-66.6*,/,?,?,/
CC1c2ccccc2-c2ccccc2N1C (stereo not drawn),-26.4,-5.1%,8.2%,12.6µM*,11.3%
CCOc1cc(S(=O)(=O)N(Cc2ccccc2)Cc2ccccc2)c(OCC)cc1-n1cnnn1,19.7,20.6µM*,-8.9%,/,-52.8%[14.3 µM]
COCCNC(=S)N1CCN(c2nc(-c3ccccc3)cs2)CC1,?,/,-21.0%,-19.9%,/
O=C1[C@H]2[C@H]3[C@H](O)[C@H](O)C/C(=N\OCc4ccccc4)[C@@H]3CC[C@H]2C(=O)N1C1CCCCC1,/,-13.6%[14.2 µM],/,/,/
COc1ccc(-c2nc3cc(C(C)C)ccc3o2)cc1NC(=O)c1ccccc1[N+](=O)[O-],-7.6,30.5%[46.1 µM],47.8%,/,5.1%[46.1 µM]
COCCCNC(=O)C1CCC(Cn2c(=O)c3sccc3n(C)c2=O)CC1 (stereo not drawn),9.4,/,-8.3%,/,-2.9%[46.1 µM]
NC(=O)N/N=C\c1cc(Br)ccc1O,19.4,1.8%,-0.4%,16.8%,18.4%
Nc1nonc1-n1nnc(C(=O)N/N=C/c2cccc(Cl)c2Cl)c1CN1CCCC1,-61.3*,-3.0%[46.1 µM],-1.6%,?,12.7%[46.1 µM]
COc1cc(OC)cc(-c2nc3nc(C)c(CCC(=O)Nc4ccc(C)cc4C)c(C)n3n2)c1,11.0,2.3%[46.1 µM],-0.1%,/,2.6%[46.1 µM]
Cc1ccc(CN2CCC(=O)N(Cc3ccccn3)CC2)c(C)c1,/,/,-12.5%,/,/
Oc1cccc(Nc2nc(NCC3CCCO3)c3ccccc3n2)c1 (stereo not drawn),/,?,0.0%,?,-24.2%
CCOc1ccc(Cl)cc1CSc1ncn[nH]1,-67.7*,?,-24.9%,?,-6.2%
CC(C)(C)c1ccc(Cn2c(=O)cnc3ccccc32)cc1,-80.9*,?,12.6µM*,?,10µM*
CC(C)c1ccc(/C=C2\C(=O)N(CCN3CCOCC3)C(=S)N2C)cc1,-66.4*,?,?,10µM*,?
CCOCCCNC(=S)N1CCN(c2nc(-c3ccc(F)cc3)cs2)CC1,-84.8*,/,?,11.2µM*,/
CS(=O)(=O)c1nc(-c2ccc(Br)cc2)cc(-c2ccccc2)c1C#N,-98.8*,?,?,?,5.8µM*
Cc1cccc(N(C)C(=O)CCNS(=O)(=O)c2ccc3c(c2)CCN3C(=O)C2CC2)c1,-8.4,/,-8.5%,/,-14.3%[46.1 µM]
CCOC(=O)/C(=C\c1cn(C)c2ccccc12)[N+](=O)[O-],89.6,13.7%,28.2µM*,7.5%,0.2%
Nc1nonc1-n1nnc(C(=O)N/N=C/c2cc(Br)ccc2O)c1CNc1ccccc1,-92.7*,?,-19.7%,10µM*,?
COC(=O)[C@]12C[C@H](CC(=O)NCC34CC5CC(CC(C5)C3)C4)C(=O)N(Cc3ccc4c(c3)OCO4)C1=C[C@H](COCc1ccccc1)O[C@@H]2C,-62.7*,/,/,/,/
CCOc1ccc(CNC(=O)CCn2nc(C)c3c(C)n(-c4ccccc4)nc3c2=O)cc1,7.8,/,-1.7%,/,13.5%[46.1 µM]
CCOC(=O)c1cccc(NC(=O)COc2ccc([N+](=O)[O-])cc2)c1,21.4,-14.6%,/,?,5.0%
COc1cccc(NC(=O)c2nc(S(C)(=O)=O)ncc2Cl)c1,-103.0*,?,22.4µM*,?,?
O=C(c1ccc(C(F)(F)F)cc1)C1CCCN(Cc2ccncc2)C1 (stereo not drawn),?,-28.9%[46.1 µM],?,6.31µM*,/
Cc1cc(C)c2c(c1)c(C)cc1nnc(SCC(=O)c3ccc(F)cc3)n12,-22.8,-20.8%[46.1 µM],-8.3%,/,1.8%[46.1 µM]
NC(=O)CCC(=O)N1CCCC(C(=O)c2ccc(C(F)(F)F)cc2)C1 (stereo not drawn),-21.1,/,-20.7%,-3.7%,/

# Source: PubChem BioAssay
